Source: PubChem BioAssay (NCI)
The panel holds about 79,000 compounds, 15% with a hit somewhere; the sample as a whole holds those more often. A number with no mark means an inactive call. Activity calls are given as the source filed them. Rule as the data show it: active = growth inhibition above about 70%; inactive = the rest.

Experiment: NCI Yeast Anticancer Drug Screen. Data for the cln2 rad14 strain (AID 165);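 also: 0% = growth equal to vehicle treated cultures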
Conditions: S. cerevisiae cln2 rad14 strain, at 5.0 µM (retest, dose inferred, filed as 0.5), active compounds read high
Method in brief: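 Each compound was tested on cln2 rad14 yeast. Inhibition of growth was calculated against vehicle-exposed controls.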

Row | Compound | growth inhibition
1 | COC(=O)/C=C/c1cccc[n+]1[O-] | 4%
2 | CN(C)CCCNc1c(C#N)[n+]([O-])c2cc(Cl)ccc2[n+]1[O-] | 70% (active)
3 | Cc1c(N=Nc2ccc(Br)cc2)c(-c2ccccc2)nn1C(N)=S | -4%
4 | COc1cc2c(c(OC)c1OC)-c1ccc(O)c(=O)cc1C(N=Cc1ccccc1)CC2 (centres undefined) | -7%
5 | CCC(C)SC1SCC2C(=O)N(C)C3(CC3C)C(=O)OCC(NC(=O)c3nc4ccccc4cc3O)C(=O)NC(C)C(=O)N(C)C1C(=O)N(C)C1(CC1C)C(=O)OCC(NC(=O)c1nc3ccccc3cc1O)C(=O)NC(C)C(=O)N2C (centres undefined) | 79% (active)
6 | O=C(N/C(=C\c1ccc2c(c1)OCO2)c1nc2ccccc2s1)c1ccccc1 | 10%
7 | CCCC/C=C1/CCC(CN(C)C)C1=O (centres undefined) | 6%
8 | O=C(O)c1cc2c(cc1CC(Cc1ccc3c(c1)CCCC3)C(=O)O)CCCC2 (centres undefined) | 9%
9 | CCNC(=O)COc1ccc(Cl)cc1Cl | 7%
10 | Fc1ccc(OCCC(Cn2ccnc2)c2ccc(Cl)cc2Cl)cc1 (centres undefined) | 61%
11 | Cc1ccc(NC(=O)/C(CC(=O)c2sc(Nc3ccc(Cl)c(Cl)c3)nc2C)=N\Nc2ccc([N+](=O)[O-])cc2[N+](=O)[O-])c(C)c1 | 0%
12 | Oc1ccc(C/C=C/c2ccccc2)cc1O | -7%
13 | CC(=O)OC1=CC2=CCC3C(CCC4(C)C(C(C)=O)CCC34)C2(C)CC1 (centres undefined) | -6%
14 | CCCCNc1ccc(-c2c(N)nc(N)nc2CC)cc1[N+](=O)[O-] | -34%
